A selection follows.
aSyn UTR act – Activators via SNCA 5'UTR binding, MLPCN; alpha-synuclein 5'UTR reporter, activators screen; activity score, % (tested at 7.5 µM), hits read low; 300,000 tested, 7.1% active; AID 1814; in the data active = activity score below about -60%
Each line names hits and unclear results; the compound was inactive in the other large screens.

COc1ccc(C2=NN(CN3C(=O)C(=O)c4ccccc43)C(c3cccc([N+](=O)[O-])c3)C2)cc1 (stereo not drawn)	aSyn UTR act -70.3
O=C(Nc1ccc2oc(-c3ccccc3F)nc2c1)c1cncc(Br)c1	aSyn UTR act -65
COc1ccc(C(=O)Nc2nccs2)cc1	aSyn UTR act -120
Cc1nc2ccc(NC(=O)Cc3cccc(F)c3)cc2s1	aSyn UTR act -80
Oc1ccc(-c2csc(-c3cccnc3)n2)c(O)c1	aSyn UTR act -101
Nc1nonc1-c1noc(COc2ccccc2Cl)n1	aSyn UTR act -162
Cc1cc(NC(=O)c2noc3c2CCc2ccccc2-3)no1	aSyn UTR act -77
CC(=O)n1nc(-c2ccc(C)cc2)nc1NCc1ccco1	aSyn UTR act -160.7
COc1ccc2nc(C)cc(N/N=C/c3ccc(F)cc3)c2c1	none
Cc1ccc(C)c(-c2nnc(NC(=O)c3ccc([N+](=O)[O-])o3)o2)c1	aSyn UTR act -62.9
O=C(c1cccs1)N1CCc2ccccc21	aSyn UTR act -157
O=C(Cn1nnc2ccccc21)NCc1ccccc1	aSyn UTR act -100
C=CCn1cccc(C(=O)Nc2ccc(C)cc2)c1=O	aSyn UTR act -133
CC(C)COc1ccc(-c2cc(C(=O)NN)[nH]n2)cc1	aSyn UTR act -83.0
CCOC(=O)CN1C(=O)S/C(=C/C=C/c2ccc(N(C)C)cc2)C1=O	aSyn UTR act -165
CCOC(=O)c1sc(-c2ccc(OC)cc2)cc1NC(C)=O	aSyn UTR act -73
COc1ccc(C(=O)Nn2c(SCC(=O)N3CCC(C)CC3)nc3ccccc3c2=O)cc1	none
CCOC(=O)Cc1c(C)nc2c(-c3ccccc3)c(-c3ccccc3)[nH]n2c1=O	aSyn UTR act -85
O=c1c2c3c(sc2ncn1/N=C/c1ccc([N+](=O)[O-])o1)CCCC3	aSyn UTR act -89
O=C(Nc1cccs1)Nc1ccccc1Cl	aSyn UTR act -70.5
N=c1n(Cc2ccccc2)c2ccccc2n1CC(O)COc1ccc(Cl)cc1Cl (stereo not drawn)	none
COc1ccc(NC(=S)N2CCc3ccccc32)cc1OC	aSyn UTR act -83
CC(C)(C)C(=O)Nc1ccc(C(=O)Nc2cccnc2)cc1	aSyn UTR act -120.3
N/C(=N\OC(=O)COc1ccccc1Cl)c1ccc(Cl)cc1	aSyn UTR act -90
COc1ccc(/C(N)=N/OC(=O)COc2ccccc2Cl)cc1	aSyn UTR act -141
CCC(=O)N1CCC(c2ccc(OC)cc2)=N1	aSyn UTR act -75
Clc1cccc(-c2cc3nc4c(c(NCc5ccco5)n3n2)CCCC4)c1	aSyn UTR act -115.0
CCOc1ccc(NC(=S)Nc2cc(OC)c(Cl)cc2OC)cc1	aSyn UTR act -89.9
Cc1cccc(NC(=O)c2ccccc2O)c1C	aSyn UTR act -174
N=C(N)SCc1ccc(Cl)cc1Cl	aSyn UTR act -71.0
O/N=C/c1ccn(-c2ccc(Br)cc2)c1	aSyn UTR act -84.1
Cc1cc(C)nc(N/N=C/c2cccc(Cl)c2)n1	aSyn UTR act -93
O=C(c1cc(-c2ccccc2O)on1)N1CCOCC1	aSyn UTR act -115
CN(C)CCCN(C(=O)c1cc(-c2cccs2)nc2ccccc12)c1nc2ccc(F)cc2s1	none
Nn1c(SCc2ccccc2F)nnc1-c1cccnc1	aSyn UTR act -176.9
C=CCNc1nc(N)c(C(=O)Nc2cc(C)on2)s1	aSyn UTR act -111
Oc1ccccc1/C=N/NC(=S)NC1CC2CCC1C2 (stereo not drawn)	aSyn UTR act -83
COc1ccc(/C=C(/C(=O)c2cccs2)N2C=CC=CC2=C(C#N)C#N)cc1	aSyn UTR act -102
O=C(CSc1nnc(NC(=O)c2ccc(F)cc2)s1)NC1CC1	aSyn UTR act -79
O=C(NC1CCCc2ccccc21)c1n[nH]c(=O)c2ccccc12 (stereo not drawn)	none
Oc1ccc(N=Nc2n[nH]c(-c3ccccc3)n2)cc1	aSyn UTR act -85
Cc1ccc(CNC(=O)c2ccc([N+](=O)[O-])o2)cc1	aSyn UTR act -70
Cc1ccsc1/C=N/NC(=O)c1cc(-c2ccncc2)nc2ccccc12	none
COC(=O)CSc1nc(-c2cccs2)ccc1C#N	aSyn UTR act -305
COc1ccc(CCN(C)C(=O)CCc2nnc(-c3ccccc3)o2)cc1OC	aSyn UTR act -86
O=C(Cc1cccc2ccccc12)Nc1ccc(-c2cc3ccccc3oc2=O)cc1	none
Fc1cccc(/C=N/Nc2nc3ccccc3[nH]2)c1	aSyn UTR act -160
CSc1ccc(N2C(=O)NC3(CCCCC3)C2=O)cc1	aSyn UTR act -111
COc1ccccc1C(=O)N/N=C(\C)c1ccc(NC(=O)Cc2ccccc2)cc1	aSyn UTR act -104
C/C(CC(=O)Nc1cc(C)ccn1)=N\NC(=O)C(=O)Nc1cccc(C)c1	aSyn UTR act -74
COc1ccccc1NC(=O)c1coc(=O)c(Br)c1	aSyn UTR act -63
CCOC(=O)c1c(C)[nH]c(N=Nc2ccc(C)cc2C)c1C	aSyn UTR act -105.7
c1ccc(-n2ncc3c(NCc4cccs4)ncnc32)cc1	aSyn UTR act -162
CC(C)=C1C2C=CC1C(C(=O)Nc1cccc(C)c1)C2C(=O)O (stereo not drawn)	aSyn UTR act -62
COc1ccc(-c2nc(C3CCCCC3)no2)cc1OC	aSyn UTR act -162
O=C(NCCCN1CCCC1=O)C(=O)Nc1cccc(F)c1	aSyn UTR act -107
Cc1ccc(Cn2nc(C)cc2C(=O)Nc2ccccc2Cl)cc1	aSyn UTR act -151.5
Clc1ccc(-c2nnsc2SCc2ccccc2)cc1	aSyn UTR act -75
CCCCCCCCCCCCCCCC[N+](C)(C)CC	none
O=c1c2ccccc2nc2c3ccccc3c(NCCN3CCOCC3)nn12	aSyn UTR act -344.7
CCc1c(C)c(C#N)c2nc3ccccc3n2c1Cl	none
CCOc1ccccc1-n1c(SCC(=O)Nc2ccc(CC)cc2)nc2n[nH]c(C)c2c1=N	none
Cc1ccc(C(=O)Nc2cccc(O)c2)cc1S(=O)(=O)N1CCCCCC1	aSyn UTR act -139.0
O=c1oc2ccccc2cc1-c1cn2cccnc2n1	aSyn UTR act -65
CCOC(=O)COn1c(=O)c(-c2ccc(C)cc2)[n+]([O-])c2ccccc21	aSyn UTR act -135.9
COc1ccc(OC)c(NC(=O)c2ccccc2OC(C)=O)c1	aSyn UTR act -68.9
O=C(Nc1ccc(F)cc1F)c1cc(-c2ccc3c(c2)OCO3)on1	aSyn UTR act -110
CCN/N=C(\Cc1nc2ccccc2[nH]1)c1ccccc1	aSyn UTR act -138
CC(C)(C)C(=O)O/N=C(\N)COc1cccc(Cl)c1	aSyn UTR act -125
O=C(Cn1cccc1C(=O)c1ccccc1)NCc1ccccc1Cl	aSyn UTR act -74
CCCC(C)NC(=O)c1cccc(Oc2ccccc2)c1 (stereo not drawn)	aSyn UTR act -64
CCCC(=O)Nc1nc(C)c(-c2csc(Nc3cc(OC)ccc3OC)n2)s1	none
CCC(=O)Nc1cccc(NC(=S)NC(=O)c2ccc(Cl)cc2)c1	aSyn UTR act -151
O=C(Nc1ccc(Cl)cn1)Nc1ccccc1Cl	aSyn UTR act -87
COCc1cc(CN2CCCC2)c(O)c2ncccc12	none
Cc1cccc2nc(=S)n(C(=O)c3ccco3)n12	aSyn UTR act -221
Cc1ccc(CC(=O)NCc2ccc(Cl)cc2)cc1	aSyn UTR act -76
OCc1c(OCc2cccc(F)c2)ccc2ccccc12	aSyn UTR act -111

Screens from PubChem.
